In the library only some 3.8% were active in any assay of this set; here they are far more common.
HT1080 IDH1KD tx = kills HT-1080 cells with IDH1 knockdown; HT-1080 IDH1 knockdown viability, ATP luminescence, 48 h; Potency, µM (series often up to 46.1 µM), usual class: cytotoxic; actives 2% (n = 360,000)
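CellTiter-Glo luminescence after 48 h compound exposure at 37 degrees C of IDH1-knockdown HT-1080 cells in 5% FBS RPMI. %Activity scaled between DMSO wells and cell-free media wells, with curves fitted and assigned curve classes.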
HT1080NT lethal = kills 2HG-producing HT-1080-NT fibrosarcoma cells | AID 686970 | Potency, µM (doses to about 46.1 µM), most hits filed as cytotoxic | actives 1.6% (n = 360,000) | HT-1080-NT fibrosarcoma viability, CellTiter-Glo ATP luminescence, 48 h;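 note: NT is the 2HG producing partner of a matched IDH1 knockdown line; nearly all actives have a fitted effect of over 55% in size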
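Viability by CellTiter-Glo luminescence after 48 h compound exposure at 37C of HT-1080-NT cells (750/well, RPMI, 5% FBS). % activity scaled between DMSO wells and medium-only wells, then curve-fitted and categorized by curve class.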
TGFb SMAD3 inh = TGF-b pathway inhibition; HepG2 CAGA-GFP TGF-b/SMAD3 reporter, GFP fluorescence, 18 h; TGF-beta stimulated, 500 pg/mL final; Potency, µM (highest dose often 46.1 µM), hits mostly inhibitors; actives 1.2% (n = 410,000); AID 588855; note: nearly all actives have a fitted effect of over 65% in size
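HEPG2 CAGA-GFP reporter cells (1000/well, DMEM with 1% FBS) received compounds, then recombinant TGF-beta at 500 pg/mL final for 18 hours at 37 degrees C. Per-cell GFP summed per well was normalised to unstimulated and stimulated DMSO controls before curve fitting.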
HepG2 tox-1 = HepG2 cytotoxicity, counter-screen for TGF-b inhibitors; HepG2 CAGA-GFP viability, ATP luminescence, 18 h; Potency, µM (top dose mostly 46.1 µM), usual class: cytotoxic; actives 0.76% (n = 410,000); AID 588856
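CellTiter-Glo luminescence gave cytotoxicity after 18 hours at 37 degrees C. The cells were HepG2 CAGA-GFP in 1% FBS DMEM, stimulated with 500 pg/mL TGF-beta after compound addition. %Activity was normalised to no-cell wells (complete cell-killing) and DMSO (no toxicity), and curves were fitted and classified.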
S2 tox = reduces viability in counter-screen for ATXN expression inhibitors | actives 0.49% (n = 400,000) | Potency, µM (series often up to 56.7 µM), actives largely listed as cytotoxic | S2 cells (HEK-293 line with an ATXN2-luciferase reporter) viability, CellTiter-Fluor protease fluorescence, 24 h; note: nearly all actives have a fitted effect of over 40% in size
ATXN2 expr inh = inhibitors of ATXN2 expression | HEK-293 ATXN2-luciferase reporter, luminescence, 24 h | Potency, µM (series often up to 57 µM), usual class: inhibitors | actives 0.72% (n = 360,000) | AID 1745845; note: nearly all actives have a fitted effect of over 55% in size
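qHTS (up to 57 uM final) was run with 24 h compound exposure of reporter cells at 37 °C. Each well was multiplexed: SteadyGlo luminescence measured ATXN2-luciferase expression after a fluorogenic Gly-Phe-AFC viability readout (25 uM final).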
TGFb CAGA inh = TGF-b pathway inhibition, cherry-pick retest. Potency, µM (titrated, usually from 46.1 µM), usual class: inhibitors. HepG2 CAGA-GFP TGF-b reporter, GFP fluorescence, 18 h; cells stimulated with TGF-beta, 500 pg/mL. shares compounds with TGFb SMAD3 inh. actives 63% (n = 1,600); note: nearly all actives have a fitted effect of over 65% in size
HepG2 tox-2 = HepG2 cytotoxicity, TGF-b inhibitor counterscreen | HepG2 CAGA-GFP viability, ATP luminescence, 18 h; cells stimulated with TGF-beta, 500 pg/mL | shares compounds with TGFb SMAD3 inh | actives 27% (n = 1,600) | Potency, µM (top dose mostly 46.1 µM), usual class: inhibitors; note: nearly all actives have a fitted effect of over 70% in size
TGFb CCL64 inh = orthogonal confirmation of TGF-b inhibitors in CCL64 cells; shares compounds with TGFb SMAD3 inh; CCL64 CAGA-GFP reporter, TGF-b stimulated, GFP fluorescence, 18 h; Potency, µM (titrated, usually from 46.1 µM), most hits filed as inhibitors; actives 41% (n = 1,600); AID 720536; note: nearly all actives have a fitted effect of over 65% in size
COP TGFb inh = TGF-b inhibition validated with COP promoter; actives 3% (n = 1,600); AID 720537; Potency, µM (doses to about 46.1 µM), most hits filed as inhibitors; HepG2 COP-GFP TGF-b reporter, GFP fluorescence, 18 h; cells stimulated by added recombinant TGF-beta; shares compounds with TGFb SMAD3 inh; note: nearly all actives have a fitted effect of over 70% in size
Large screens that a line does not name were inactive (follow-up assays come after a bar, where shown). Calls come from the whole dose curve; as a rule, active = well fitted curve in the direction sought with a large enough effect; inconclusive = small, poorly fitted or top-dose-only effect, or another doubt; inactive = no such curve, though single readings can be large; an effect the other way counts as inactive or inconclusive.

COc1ccc(NC(=O)N2CCN(c3cc(-c4noc(C)n4)ccc3C)CC2)c(OC)c1	none (no result: HT1080 IDH1KD tx, HT1080NT lethal)
COC(=O)N/N=C/c1cn(CCOc2ccccc2)c2ccccc12	TGFb SMAD3 inh inconclusive, S2 tox inconclusive | TGFb CAGA inh 7.3µM | HepG2 tox-2 3.3µM | TGFb CCL64 inh inactive | COP TGFb inh inactive
Cc1cccc(CCNC(=O)c2cccc3c2C(=O)N(C2CCCCC2)C3)c1	HT1080NT lethal inconclusive, TGFb SMAD3 inh 13µM | TGFb CAGA inh 15µM | HepG2 tox-2 inactive | TGFb CCL64 inh inconclusive | COP TGFb inh inactive
COc1cc(Nc2nc(-c3ccccc3)c3cc(C)ccc3n2)cc(OC)c1OC	HT1080 IDH1KD tx inconclusive, HT1080NT lethal inconclusive, TGFb SMAD3 inh 11µM | TGFb CAGA inh 18µM | HepG2 tox-2 inconclusive | TGFb CCL64 inh inactive | COP TGFb inh inactive
O=C(O)c1cc(/C=C/c2ccc(N3CCOCC3)c([N+](=O)[O-])c2)nc2ccccc12	S2 tox inconclusive
O=C(NCCc1cccnc1)c1cc(COc2ccc(F)cc2Cl)on1	HT1080 IDH1KD tx 15µM, HT1080NT lethal inconclusive, TGFb SMAD3 inh 13µM | TGFb CAGA inh inconclusive | HepG2 tox-2 inactive | TGFb CCL64 inh inconclusive | COP TGFb inh inactive
O=C1C=C(NC2=CC3OC(c4ccccc4)OCC3OC2=O)CCC1 (configuration not stated)	HT1080 IDH1KD tx 21µM, TGFb SMAD3 inh 10µM, S2 tox inconclusive | TGFb CAGA inh 10µM | HepG2 tox-2 inconclusive | TGFb CCL64 inh 13µM | COP TGFb inh inactive
CC(C)CNC(=O)CSc1nc2scc(-c3ccccc3)c2c(=O)[nH]1	TGFb SMAD3 inh inconclusive, S2 tox inconclusive
O=S(=O)(CCOc1ccccc1)c1nc2ccccc2[nH]1	HT1080 IDH1KD tx inconclusive, HT1080NT lethal inconclusive, TGFb SMAD3 inh 16µM | TGFb CAGA inh 6.5µM | HepG2 tox-2 23µM | TGFb CCL64 inh 16µM | COP TGFb inh inconclusive
CCC(=O)Oc1ccc2c(c1)CC[C@@H]1[C@@H]2CC[C@@]2(C)[C@H]1C[C@@H](OC(=O)CC)[C@@H]2OC(=O)CC	none (no result: HT1080 IDH1KD tx, HT1080NT lethal, TGFb SMAD3 inh, HepG2 tox-1)
COc1ccccc1NC(=O)c1c(C)cc(C)nc1SCC(=O)Nc1ccc(C)cc1	TGFb SMAD3 inh inconclusive, S2 tox inconclusive (no result: HT1080 IDH1KD tx, HT1080NT lethal)
O=C(O)Cn1cnnn1	none (no result: HT1080 IDH1KD tx, HT1080NT lethal, TGFb SMAD3 inh, HepG2 tox-1)
O=C(Nc1ccc2nc3n(c(=O)c2c1)CCCCC3)c1c(F)ccc([N+](=O)[O-])c1F	HT1080 IDH1KD tx 15µM, HT1080NT lethal 9.2µM, TGFb SMAD3 inh 5µM, HepG2 tox-1 11µM, ATXN2 expr inh 7.1µM (no result: S2 tox) | TGFb CAGA inh 2.6µM | HepG2 tox-2 2.6µM | TGFb CCL64 inh 4.1µM | COP TGFb inh 8.2µM
Cc1ccc(N2C(=O)NC3(CCCCC3)C2=O)cc1	none

Screening data deposited in PubChem BioAssay by National Center for Advancing Translational Sciences (NCATS).
